The source of these data is PubChem BioAssay.

Test [1] in a line: HUVEC growth inhibition – cell-based, human, primary screen (AID 575).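 Note: 100% = median of untreated cell wells with 0.1% DMSO on each plate.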 As to conditions: HUVEC proliferation, CellTiter-Glo luminescence, 72 h; at 10 µM; stronger effect = lower value.
Test [2] can be described thus: growth inhibitors of H69AR lung tumor, primary screen, human, duplicate replicates (AID 580;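 active = viability at or under a set limit in both replicates, limit being median viability minus 3 SD, cut at about 48% in these data, passing the limit was not always enough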;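 note: 100% = mean luminescence of untreated wells and 0% = no signal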). As to conditions: H69AR lung tumor cells viability, ATP luminescence, 72 h; at 10 µM; stronger effect = lower value.
Test [3] is described as follows: reversal of MRP1-mediated doxorubicin resistance, pilot screen, H69AR cells, doxorubicin co-treatment (AID 601;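 active = viability loss from added drug above about 55%, and viability with drug at most 40%, in both replicates, limit read from the data, passing the limit was not always enough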). As to conditions: CellTiter-Glo, 72 h, at 10 µM; for differential viability (reversal): stronger effect = higher value. A general note: ATP-based viability assays read luminescence as a measure of living cells.
A short description of test [4]: 384-well plate pilot, post-Golgi transport modulator project, inhibition of yeast transport mutant growth (AID 636; in the data active = inhibition above about 31%). Conditions: absorbance 615 nm, about 18 h, stronger effect = higher value.
Test [5] in a line: growth suppression of yeast trafficking mutant, preliminary HTS, modulators of trafficking downstream of Golgi apparatus project, 1536-format plate, OD 615 nm (AID 637; in the data active = inhibition above about 30%). As to conditions: yeast transport mutant growth, absorbance 615 nm, 18 h; stronger effect = higher value.
Test [6] can be described thus: OD615 S. cerevisiae growth inhibition, permissive medium, pilot counter-assay, permissive growth control for S. cerevisiae lifespan shortening project (AID 705;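 active = growth inhibition above 25% in both replicates, a cutoff set 3 SD above the mean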). As to conditions: OD615, 24 h, at 10 µM, stronger effect = higher value.
Test [7] in a line: Restrictive medium S. cerevisiae growth inhibition, OD615, pilot screen of yeast lifespan reduction project, restrictive growth control (AID 706;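 active = growth inhibition above a set limit, 3 SD over mean compound inhibition, in both replicates, cut at about 43% in these data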;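 note: modified DeaD lifespan yeast strain shifted to restrictive glucose medium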). Conditions: OD615, 48 h, at 10 µM, stronger effect = higher value.
A short description of test [8]: viability gain of MRP-1-high H69AR cells under doxorubicin, pilot screen, MRP-1 activator project, CellTiter-Glo, duplicate (AID 807;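 active = viability increase at or above a cutoff of the median across tested compounds plus 3 SD, cut at about 8.5% in these data, passing the limit was not always enough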;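 note: compound pretreatment 18-22 h then 72 h combined with doxorubicin; 0% = doxorubicin alone and 100% = vehicle without doxorubicin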). As to conditions: H69AR viability with doxorubicin, CellTiter-Glo luminescence; at 10 µM; stronger effect = higher value.
Test [9] can be described thus: growth suppression of beta-catenin knockout HCT116, pilot screen, human colon tumor cells (AID 823;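 active = cell viability at or below a set limit in both duplicate runs, the limit being the all-compound median minus 4 SD, cut at about 23% in these data, passing the limit was not always enough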;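 note: 0% = wells killed by 20 µM Hyamine and 100% = untreated DMSO cell wells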). As to conditions: CellTiter-Glo, 60 h, at 10 µM, stronger effect = lower value.
Test [10] can be described thus: growth suppression of PTEN-deleted HCT116, pilot screen, cell-based, HCT116 clonal line, CellTiter-Glo (AID 824;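 active = viability at or below 27.92% in each of two runs, the all-compound median minus 4 SD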;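 note: 0% = 20 µM Hyamine control and 100% = vehicle cell control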). As to conditions: 60 h, at 10 µM, stronger effect = lower value.
The nature of test [11]: inhibitors of the yeast RAM network, pilot screen, dse1pr::URA3 reporter, 5-FOA selection (AID 869;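 active = inhibition over a set limit, the all-compound mean plus 3 SD, in both replicate runs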;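 note: 0% = DMSO wells with no growth and 100% = 10 µM 1-NA-PP1 with full growth; RAM network block rescues cells from 5-FOA so hits raise OD615 growth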). Conditions: S. cerevisiae dse1pr::URA3 5-FOA growth, OD615, 2 d; at 10 µM; stronger effect = higher value; strain carries analog-sensitive mutant Cbk1 kinase.
The nature of test [12]: RAM signaling pathway blockade in yeast – S. cerevisiae, Pdr1DBD-CYC8 efflux-inhibited sensitized strain, primary screen (AID 1298;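 active = RAM network inhibition above 8.4% in each of two replicates, 3 SD over the compound average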;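 note: 0% = DMSO untreated cells without growth and 100% = 10 µM 1-NA-PP1 full growth; higher means more yeast growth rescued from 5-FOA killing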). Conditions: S. cerevisiae cbk1-as DSE1-URA3 strain, 5-FOA growth OD615, 2 d; at 50 µM; stronger effect = higher value.
Setting [13] is: H69AR cells + 2 uM doxorubicin, measured here: viability with 2 uM doxorubicin, stronger effect = lower value.
[14] abbreviates: H69AR cells, compound alone cytotoxicity.

Molecules are shown by their SMILES. Records with an inconclusive call do not appear. Active and inactive are the calls of the source.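 Rule for the calls, unless noted: active = viability at or below 30% in both replicate assays; inconclusive = viability at or below 30% in just one of the two assays; inactive = the rest.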

Turning to `Cc1ccc(-c2cc(C(F)F)nc(N3CCC(C)CC3)n2)cc1`, the viability (in general, a read-out of living cells in per cent, often relative to untreated cells) is 85.7% (inactive) in test [1]; 91.1% (inactive) in test [2]; 89.7% in [3] (setting [13]); 91.1% in [3] (setting [14]); 100% (inactive) in test [9]; 101% (inactive) in test [10]. In addition, the differential viability (reversal) in test [3] (H69AR cells + 2 uM doxorubicin) is 1.39% (inactive). For the same compound, the inhibition (as a rule, the relative decrease from the control value, in per cent) in [4] is -4.47% (inactive); in test [5] it was 1.75% (inactive); in test [11], 2.67% (inactive). In addition, the growth inhibition was 3.35% (inactive) in test [6] and 6.11% (inactive) in test [7]. Moreover, the viability increase in [8] was 1.95% (inactive). Besides, in test [12], the RAM network inhibition was 6.64% (inactive).
Regarding `O=C(NCCN1CCN(c2ccccc2)CC1)c1ccc(NC(=O)C2CCCO2)cc1` (stereo unspecified), the viability is 96.9% (inactive) in [1]; 108% (inactive) in [2]; 100% in test [3] (setting [13]); 108% in test [3] (setting [14]); 95.6% (inactive) in test [9]; 101% (inactive) in [10]. For the same compound, in test [3] (H69AR cells + 2 uM doxorubicin), the differential viability (reversal) was 8.13% (inactive). Moreover, the inhibition in [4] is -3.82% (inactive); in test [5], -0.48% (inactive); in test [11] it was 1.66% (inactive). In addition, the values for the growth inhibition in [6] and in test [7] were -5.63% (inactive) and -8.76% (inactive), respectively. The viability increase in test [8] was -1.13% (inactive). Also, the RAM network inhibition in test [12] was 2.86% (inactive).
Turning to `c1ccc2c(c1)ccc1nnc(-c3ccc4c(c3)OCO4)n12`, the viability in test [1] was 98.7% (inactive); in test [2], 96% (inactive); in test [3] (setting [13]), 91.1%; in test [3] (setting [14]), 96%; in test [9], 93.7% (inactive); in test [10] it was 90.9% (inactive). Moreover, the differential viability (reversal) in test [3] (H69AR cells + 2 uM doxorubicin) was 4.88% (inactive). Also, the inhibition in test [4] was -1.82% (inactive); in test [5], 3.33% (inactive); in test [11], 1.31% (inactive). The growth inhibition in test [6] was -7.74% (inactive); in test [7], 2.03% (inactive). Also, the viability increase in test [8] was -5.23% (inactive). Also, the RAM network inhibition in test [12] is 1.81% (inactive).
In the case of `Cc1cc2ncn(C(=O)N3CCOCC3)c2cc1C`, the viability in [1] is 95.4% (inactive); in test [2], 92.2% (inactive); in test [3] (setting [13]), 84.6%; in [3] (setting [14]), 92.2%; in test [9] it was 97.3% (inactive); in test [10], 97.3% (inactive). In test [3] (H69AR cells + 2 uM doxorubicin), the differential viability (reversal) was 7.56% (inactive). The figures for the inhibition in test [4], in test [5] and in [11] were -2.47% (inactive), -6.03% (inactive) and 1.22% (inactive), respectively. For the same compound, the growth inhibition in [6] was 0.665% (inactive); in test [7], -2.19% (inactive). For the same compound, the viability increase in test [8] was -1.25% (inactive). Also, in [12], the RAM network inhibition was 4.08% (inactive).
As for `CCC(=O)Oc1ccc2c(C)cc(=O)oc2c1C`, the viability in test [1] is 91.1% (inactive); in [2] it was 90.6% (inactive); in test [3] (setting [13]), 102%; in [3] (setting [14]) it was 90.6%; in test [9], 102% (inactive); in test [10] it was 97% (inactive). For the same compound, in test [3] (H69AR cells + 2 uM doxorubicin), the differential viability (reversal) was -11.8% (inactive). Further, the inhibition in test [4] is 0.39% (inactive); in test [5] it was 9.21% (inactive); in [11] it was 0.15% (inactive). Moreover, the growth inhibition is -8.37% (inactive) in test [6] and 7.31% (inactive) in [7]. Moreover, the viability increase in test [8] was -4.73% (inactive). The RAM network inhibition in test [12] was 3.51% (inactive).
As to `CCc1cc2c(NCCC(=O)O)ncnc2s1`, the viability in [1] is 83.3% (inactive); in test [2], 97.6% (inactive); in test [3] (setting [13]) it was 91.7%; in test [3] (setting [14]) it was 97.6%; in [9], 101% (inactive); in test [10], 99.6% (inactive). Also, in test [3] (H69AR cells + 2 uM doxorubicin), the differential viability (reversal) is 5.87% (inactive). Further, the inhibition in test [4] was -3.51% (inactive); in test [5], -0.48% (inactive); in test [11] it was 3.42% (inactive). Also, the growth inhibition in [6] is -7.78% (inactive); in [7], -13.1% (inactive). The viability increase in [8] is -1.99% (inactive). In addition, the RAM network inhibition in test [12] was 2.49% (inactive).
In the case of `CCn1cc(C(=O)NCC2COc3ccccc3O2)c2cc(OC)c(OC)cc2c1=O` (stereo unspecified), the viability is 77.5% (inactive) in test [1]; 79.3% (inactive) in test [2]; 79% in test [3] (setting [13]); 79.3% in [3] (setting [14]); 97.9% (inactive) in test [9]; 86.7% (inactive) in test [10]. Besides, the differential viability (reversal) in test [3] (H69AR cells + 2 uM doxorubicin) was 0.385% (inactive). The inhibition in [4] was -6.05% (inactive); in [5], 0.16% (inactive); in test [11] it was 0.96% (inactive). Also, the growth inhibition was -11.4% (inactive) in test [6] and -33.2% (inactive) in [7]. Further, in test [8], the viability increase was -4.69% (inactive). For the same compound, the RAM network inhibition in [12] is 3.33% (inactive).
For `O=C(c1ccc(NS(=O)(=O)c2cccs2)cc1)N1CCCCC1`, the viability was 72.9% (inactive) in test [1]; 89.9% (inactive) in [2]; 97.5% in test [3] (setting [13]); 89.9% in test [3] (setting [14]); 93.8% (inactive) in [9]; 96.8% (inactive) in [10]. Further, the differential viability (reversal) in [3] (H69AR cells + 2 uM doxorubicin) was -7.68% (inactive). Further, the inhibition in test [4] is -2.63% (inactive); in test [5], -9.05% (inactive); in test [11], 0.805% (inactive). For the same compound, the growth inhibition in test [6] is 1.61% (inactive); in [7], -2.64% (inactive). In addition, in test [8], the viability increase is -1.41% (inactive). Besides, the RAM network inhibition in test [12] is 1.56% (inactive).
Turning to `Cc1ccc(C)c(N2C(=O)CN=C2Nc2ccccc2Cl)c1`, the viability in [1] was 80.1% (inactive); in [2] it was 100% (inactive); in [3] (setting [13]) it was 78.6%; in test [3] (setting [14]), 100%; in test [9] it was 91.5% (inactive); in [10], 94.4% (inactive). Moreover, in [3] (H69AR cells + 2 uM doxorubicin), the differential viability (reversal) is 21.3% (inactive). In addition, the results for the inhibition in test [4], in [5] and in test [11] were -1.95% (inactive), 2.54% (inactive) and 0.715% (inactive), respectively. Further, the results for the growth inhibition in test [6] and in test [7] were -7.25% (inactive) and -0.67% (inactive), respectively. Moreover, the viability increase in [8] is -0.31% (inactive). Also, the RAM network inhibition in test [12] is -0.52% (inactive).
